Test results published in PubChem BioAssay (NCATS).
Inconclusive results are not listed. Entries that show only a call come without a potency. Values without a mark were called inactive. Activity calls are given as the source filed them. Unless noted, calls follow the shape of the dose curve; as a rule, active = well fitted curve in the direction sought with a large enough effect; inconclusive = small, poorly fitted or top-dose-only effect, or another doubt; inactive = no such curve, though single readings can be large; an effect the other way counts as inactive or inconclusive. *1 amine or outer side, *2 acyl side, *3 side chain or, on linkers, in order; H or OH if unused. Where a SMILES comes first, the peptide text is derived from it. [ ]: non-standard residue; d: D form. The star is where a group is joined. ξ: configuration not given here. X9 = CCC(C)(N*)C(=O)C1CC[C@@H](C(=O)N[C@@H](Cc2ccccc2)C(=O)NCC(=O)O)N1; X8 = O=C([C@@H]1CC(O)CN1[*:1])[*:2]; aIle = CC[C@@H](C)[C@H](N)C(=O)O; Thr(3ξ) = CC(O)[C@H](N)C(=O)O; ξIva = CCC(C)(N)C(=O)O; Aib = CC(C)(N)C(=O)O

Legend:
[1] = target: Calcium and integrin-binding protein 1 (Homo sapiens) (UniProt Q99828); assay: Primary qHTS for Identification of Calcium Integrin Binding Protein 1 (CIB1) Competitor (AID 1508620);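 also: GST tagged CIB1 binding a fluorescein labelled alphaIIb integrin peptide tracer; top concentration of the series differs between compounds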
Method in brief: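 Fluorescence polarization competition: GST-tagged CIB1 (1 uM final) preincubated with compound 15 min at room temperature, then FITC-labelled alphaIIb peptide (100 nM final) added. After 15 min at room temperature, polarization read at Ex 480/Em 540.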

[2] = target: N-terminal Xaa-Pro-Lys N-methyltransferase 1 (Homo sapiens) (UniProt Q9BV86); assay: Confirmatory qHTS for Inhibitors of N-terminal methyltransferase 1 (NTMT1): MTaseGlo Assay (AID 1645874);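 also: luminescence from SAH made as NTMT1 methylates SPKRIA peptide using SAM; series mostly up to about 100 µM; nearly all actives have a fitted effect of over 65% in size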
Method in brief: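 NTMT1 (125 nM) preincubated 15 min with compound and 100 uM SAM, then 1 uM SPKRIA peptide added for 30 min at room temperature. SAH detected by MTase-Glo luminescence; normalized to no-enzyme and DMSO controls, fitted to 4-parameter Hill.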

[3] = Primary qHTS for inhibitors of nuclear receptor binding SET domain protein 2 (NSD2) in an isogenic RCH-ACV NSD2 p.E1099K mutant (9B) (AID 1645876); also: nearly all actives have a fitted effect of over 70% in size
[4] = Primary qHTS for inhibitors of nuclear receptor binding SET domain protein 2 (NSD2) in an RCH-ACV wild type WT cells (2C) (AID 1645877); also: nearly all actives have a fitted effect of over 70% in size
[5] = target: Cytochrome P450 2C9 (Homo sapiens) (UniProt P11712); assay: Cytochrome P450 family 2 subfamily C member 9 (CYP2C9) small molecule antagonists: luciferase biochemical (cell-free) qHTS assay (AID 1645842; active = well fitted curve in the direction sought with a large enough effect in the repeat runs; an effect the other way counts as inactive or inconclusive; also: nearly all actives have a fitted effect of over 55% in size; also: potency is read from the fitted curve at half-maximal effect; as to activity change, negative = inhibition: series mostly up to about 57 µM)
Method in brief: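 Luminescence, after 20 min with luciferin detection reagent, reflected CYP2C9 turnover during a 1 h NADPH-driven reaction at 37C. Enzyme-substrate mix contained 0.4% bovine serum albumin and was preincubated with compound 10 min at room temperature.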

Chain of Cytochrome P450 2C9 (Homo sapiens) (P11712 whole entry, looked up): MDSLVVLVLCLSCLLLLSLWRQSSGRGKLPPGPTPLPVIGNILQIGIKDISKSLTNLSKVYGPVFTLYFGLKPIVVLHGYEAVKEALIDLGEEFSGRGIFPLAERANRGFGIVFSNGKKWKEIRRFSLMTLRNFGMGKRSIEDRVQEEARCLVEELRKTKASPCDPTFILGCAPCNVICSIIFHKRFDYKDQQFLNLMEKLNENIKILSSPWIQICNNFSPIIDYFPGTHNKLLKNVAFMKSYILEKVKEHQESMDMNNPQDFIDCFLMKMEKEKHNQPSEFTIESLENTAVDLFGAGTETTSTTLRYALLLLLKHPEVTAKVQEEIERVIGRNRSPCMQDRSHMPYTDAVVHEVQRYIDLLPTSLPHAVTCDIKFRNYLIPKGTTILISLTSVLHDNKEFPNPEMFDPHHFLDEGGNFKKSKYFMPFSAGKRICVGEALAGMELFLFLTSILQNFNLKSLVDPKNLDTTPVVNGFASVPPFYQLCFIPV
Chain of Calcium and integrin-binding protein 1 (Homo sapiens) (Q99828 whole entry, looked up): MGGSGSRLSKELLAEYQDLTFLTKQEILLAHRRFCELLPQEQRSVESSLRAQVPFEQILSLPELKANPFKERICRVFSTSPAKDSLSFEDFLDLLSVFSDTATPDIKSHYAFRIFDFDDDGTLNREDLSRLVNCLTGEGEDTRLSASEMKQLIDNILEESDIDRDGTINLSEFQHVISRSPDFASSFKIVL
Chain of N-terminal Xaa-Pro-Lys N-methyltransferase 1 (Homo sapiens) (Q9BV86 whole entry, looked up): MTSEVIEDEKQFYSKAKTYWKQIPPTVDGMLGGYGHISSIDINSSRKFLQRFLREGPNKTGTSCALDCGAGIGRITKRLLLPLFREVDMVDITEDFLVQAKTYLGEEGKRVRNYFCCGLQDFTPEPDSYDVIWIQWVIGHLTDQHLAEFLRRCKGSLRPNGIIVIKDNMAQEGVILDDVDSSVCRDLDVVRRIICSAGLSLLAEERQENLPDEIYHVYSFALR

For `O=C(NCCN1CCCC1)c1cc(-c2ccc(CN3CCOCC3)cc2)nc2ccc(F)cc12`, the Potency [1] was “inactive”, the Potency [2] was “inactive” and the Potency [3] was “inactive”. The Potency [4] was “inactive”.
`CC[C@@H](C)[C@H](NC(=O)C(C)(C)NC(=O)[C@H](CCC(N)=O)NC(=O)C(C)(CC)NC(=O)[C@H](Cc1c[nH]c2ccccc12)NC(C)=O)C(=O)N[C@H](C(=O)NC(C)(C)C(=O)N[C@@H](CC(C)C)C(=O)NC(C)(C)C(=O)N1CCC[C@H]1C(=O)N[C@@H](CCC(N)=O)C(=O)NC(C)(C)C(=O)N1CC(O)C[C@H]1C(=O)NC(C)(CC)C(=O)C1CC[C@@H](C(=O)N[C@@H](Cc2ccccc2)C(=O)NCC(=O)O)N1)C(C)O` (stereo partly drawn) (Ac-W[ξIva]Q[Aib][aIle][Thr(3ξ)][Aib]L[Aib]PQ[Aib][X8]-X9) gave an activity change, negative = inhibition [1] of 3.33% [at 12.4 µM] and an activity change, negative = viability loss [3] of -38.6% [at 4.96 µM].
In the case of `Cc1cc(C(=O)N2Cc3cnn(C)c3Nc3ccccc32)ccc1CNC(=O)N1CCN(Cc2cc(O)cc(O)c2)CC1`, the Potency [1] is reported as “inactive”, the Potency [5] is reported as 2.39 µM (active) and the Potency [3] is reported as “inactive”. The Potency [4] was “inactive”.
With `O=C(CC1CC(c2ccc(F)cc2F)=NO1)N1CCOCC1` (stereo not drawn) the Potency [1] was “inactive”, the Potency [5] was “inactive” and the Potency [3] was “inactive”. The Potency [4] was “inactive”.
`CC(=O)O[C@@H]1[C@H](O[C@@H]2O[C@H](CO)[C@@H](O)[C@H](O)[C@H]2O)[C@@H](O[C@@H]2O[C@@H](C)[C@H](O)[C@@H](O[C@@H]3O[C@H](CO)[C@@H](O)[C@H](O)[C@H]3O)[C@H]2O)[C@H](OC(=O)[C@]23CCC(C)(C)C[C@H]2C2=CCC4[C@@]5(C)C[C@H](O)[C@H](O[C@@H]6O[C@H](C(=O)O)[C@@H](O)[C@H](O)[C@H]6O)[C@@](C)(C(=O)O)C5CC[C@@]4(C)[C@]2(C)CC3)O[C@@H]1C` (stereo partly drawn) showed an activity change, negative = inhibition [1] of -1.12% [at 12.4 µM] and an activity change, negative = viability loss [3] of -4.25% [at 9.23 µM].
With `O=C(N[C@H](Cc1ccccc1)C(=O)O)c1sc2cc(F)ccc2c1Cl` the Potency [1] was “inactive”, the Potency [5] was 16.9 µM (active) and the Potency [3] was “inactive”. For the same molecule, the Potency [4] was “inactive”.
In the case of `COc1cc(CO)ccc1O[C@@H]1O[C@H](CO)[C@@H](O)[C@H](O)[C@H]1O`, the Potency [1] is reported as “inactive” and the Potency [3] is reported as “inactive”.
For `CC1(C)CC[C@]2(C(=O)O[C@@H]3O[C@H](CO[C@@H]4O[C@H](CO[C@@H]5O[C@H](CO)[C@H](O)[C@H](O)[C@H]5O)[C@@H](O)[C@H](O)[C@H]4O)[C@@H](O)[C@H](O[C@@H]4O[C@H](CO)[C@@H](O)[C@H](O)[C@H]4O)[C@H]3O)[C@H](O)C[C@]3(C)C(=CCC4[C@@]5(C)CC[C@H](O[C@@H]6OC[C@@H](O)[C@H](O)[C@H]6O)[C@@](C)(C(=O)O)C5CC[C@]43C)[C@@H]2C1` (stereo partly drawn), the activity change, negative = inhibition [1] was 3.63% [at 12.4 µM] and the outcome [3] was “inactive [at 9.23 µM]”.
For `COc1cc(OC)cc(-c2ccc3c(-c4ccc(F)cc4)[nH]nc3n2)c1`, the Potency [1] was “inactive”, the Potency [5] was 7.56 µM (active) and the Potency [3] was “inactive”. The Potency [4] was “inactive”.
For `CC(C)C1NC(=O)C2CCCN2C1=O` (stereo not drawn), the Potency [1] was “inactive” and the Potency [3] was “inactive”.
With `O=C(Nc1cc(-c2ccccc2)nn1-c1ccccc1F)c1ccc([N+](=O)[O-])cc1` the Potency [1] was “inactive”, the Potency [5] was 6.74 µM (active) and the Potency [4] was “inactive”.
With `Fc1ccccc1-c1nc2ccn(Cc3ccc(-c4ccc(C(F)(F)F)cc4C(F)(F)F)nn3)cc-2n1` the Potency [1] was “inactive”, the Potency [5] was 23.9 µM (active) and the Potency [3] was “inactive”. For the same molecule, the Potency [4] was “inactive”.
For `C/C=C/C=C/C(O)=C1/C(=O)[C@]2(C)C3/C(=C(O)/C=C/C=C/C)C(=O)C4(C)C1[C@]1(C)O[C@@]4(O)[C@@]3(C)O[C@@]12O`, the Potency [1] was “inactive” and the Potency [3] was “inactive”.
With `CCC(C)C1NC(=O)C2C(C)CCN2C(=O)C(CC(O)CO)OC(=O)CCNC(=O)C(C)N(C)C(=O)C(C(C)C)N(C)C1=O` (stereo not drawn) the Potency [1] was “inactive” and the Potency [3] was “inactive”.
In the case of `CCC(C)/C=C(C)/C=C/C1=CC2=C(Cl)C(=O)C(C)(OC(C)=O)C(=O)C2=CN1CCCCC(N)C(=O)O` (stereo not drawn), the Potency [1] is reported as “inactive” and the Potency [3] is reported as “inactive”.
For `CC/C=C/C=C/C1(C)OC(CC(CO)OC)=CC1=O` (stereo not drawn), the Potency [1] was “inactive” and the Potency [3] was “inactive”.
For `CCCC1=CC2=C(CO1)C(=O)C(C)(O)C(OC(=O)c1c(C)cc(OC)cc1O)C2` (stereo not drawn), the Potency [1] was “inactive” and the Potency [3] was “inactive”.
With `OC[C@@]1(O)CO[C@@H](OC[C@H]2O[C@@H](OCc3ccccc3)[C@H](O)[C@@H](O)[C@@H]2O)[C@@H]1O` the Potency [1] was “inactive” and the Potency [3] was “inactive”.
For `C=CC1(C)CC=C2C(CCC3C(C)(C(=O)O)CCCC23C)C1` (stereo not drawn), the Potency [1] was “inactive” and the Potency [3] was “inactive”.
With `C=C1CC[C@@]2(OC1)O[C@H]1CC3C4CC=C5C[C@@H](O[C@@H]6O[C@@H](C)[C@H](O)[C@@H](O)[C@H]6O)C[C@@H](O[C@@H]6O[C@H](C)[C@H](O)[C@H](O)[C@H]6O[C@@H]6O[C@@H](C)[C@H](O)[C@@H](O)[C@H]6O)[C@]5(C)C4CC[C@]3(C)[C@H]1[C@@H]2C` (stereo partly drawn) the Potency [1] was “inactive” and the activity change, negative = viability loss [3] was -22.3% [at 9.23 µM].
For `COc1ccc2c(c1)N1C(=O)C[C@@]34C=CC[N@+]5([O-])CC[C@H]2[C@H](CC3)[C@@]145`, the Potency [1] was “inactive” and the Potency [3] was “inactive”.
For `CC1CC(=O)C2C(O)(C1)CC(O)C13OC1c1c(O)cccc1C(=O)C23O` (stereo not drawn), the Potency [1] was “inactive” and the Potency [3] was “inactive”.
With `CC1(C(=O)O)CCCC2(C)C3CCC4CC3(CCC12)CC4(O)CO` (stereo not drawn) the Potency [1] was “inactive” and the Potency [3] was “inactive”.
For `CC1(C)OC(=O)CC(O)C2(C)C1CC(=O)C1(C)C2C(O)CC2(C)C(c3ccoc3)OC(=O)C3OC321` (stereo not drawn), the Potency [1] was “inactive” and the Potency [3] was “inactive”.
For `CC1(O)CCC2C(C3C1CCC3(C)O)C2(C)C` (stereo not drawn), the Potency [1] was “inactive” and the Potency [3] was “inactive”.
In the case of `CCC(C)C(=O)O[C@H]1[C@@H](O[C@H]2O[C@H](CO)[C@@H](O)[C@H](O)[C@H]2O)O[C@H](CO)[C@@H](O)[C@@H]1O` (stereo partly drawn), the Potency [1] is reported as “inactive” and the Potency [3] is reported as “inactive”.
For `C=C1CCC2C(C)(C)CC(=O)CC2(C)C1CCC(C)CCO` (stereo not drawn), the Potency [1] was “inactive” and the Potency [3] was “inactive”.
In the case of `COc1cc(C(C)=O)ccc1O[C@@H]1O[C@H](CO[C@@H]2OC[C@@H](O)[C@H](O)[C@H]2O)[C@@H](O)[C@H](O)[C@H]1O`, the Potency [1] is reported as “inactive” and the Potency [3] is reported as “inactive”.
In the case of `C=C1CCC2[C@@](C)(C(=O)O)CCC[C@@]2(C)[C@@H]1CCc1ccoc1` (stereo partly drawn), the Potency [1] is reported as “inactive” and the Potency [3] is reported as “inactive”.
For `C[C@H]1CC[C@@]2(OC1)O[C@H]1CC3C4CC[C@H]5C[C@@H](O[C@@H]6O[C@H](CO)[C@H](O[C@@H]7O[C@H](CO)[C@@H](O)[C@H](O[C@@H]8OC[C@@H](O)[C@H](O)[C@H]8O)[C@H]7O[C@@H]7O[C@H](CO)[C@@H](O)[C@H](O)[C@H]7O)[C@H](O)[C@H]6O)[C@H](O)C[C@]5(C)C4=CC(=O)[C@]3(C)[C@H]1[C@@H]2C` (stereo partly drawn), the Potency [1] was “inactive” and the activity change, negative = viability loss [3] was -21.3% [at 9.23 µM].
